Tests used:
Settings in all cases: concentration: 1 μM, replicates: in singlicate; n = 1
[1] = tested on: GRK4
[2] = tested on: GRK7
[3] = tested on: GSK3A
[4] = tested on: GSK3B
[5] = tested on: T1, HASPIN
T1 construct: gene GSG2

[6] = tested on: HCK
[7] = tested on: HIPK1
[8] = tested on: HIPK2
[9] = tested on: HIPK3
[10] = tested on: HIPK4
[11] = tested on: HPK1
[12] = tested on: HUNK
[13] = tested on: ICK
[14] = tested on: IGF1R
[15] = tested on: T2, IKK-alpha
T2 construct: gene CHUK

[16] = tested on: T3, IKK-beta
T3 construct: gene IKBKB

[17] = tested on: T4, IKK-epsilon
T4 construct: gene IKBKE

[18] = tested on: INSRR
[19] = tested on: INSR
[20] = tested on: IRAK1
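Also: KINOMEscan kinase panel screen.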

Structure (SMILES)	%Inh [1] [%]	%Inh [2] [%]	%Inh [3] [%]	%Inh [4] [%]	%Inh [5] [%]	%Inh [6] [%]	%Inh [7] [%]	%Inh [8] [%]	%Inh [9] [%]	%Inh [10] [%]	%Inh [11] [%]	%Inh [12] [%]	%Inh [13] [%]	%Inh [14] [%]	%Inh [15] [%]	%Inh [16] [%]	%Inh [17] [%]	%Inh [18] [%]	%Inh [19] [%]	%Inh [20] [%]
CN1c2ccc(CNc3ccc(F)cc3)cc2-c2c(cnn2C)S1(=O)=O	0	0	22	0	33	4	35	0	0	0	17	34	0	0	0	0	0	0	0	0
COc1cc(Nc2nccc(N3CCC(NC(=O)c4cccc(NC(C)=O)c4)C3)n2)cc(OC)c1OC (centres unmarked) [GSK1379754]	18	0	0	0	30	0	3	0	0	0	70	0	0	0	5	8	14	0	1	40
CCn1cnc2c(N)ncnc21 [GW345098]	0	0	6	9	25	30	33	5	30	0	0	4	0	3	0	4	0	0	10	0
O=C(Nc1cccc(-c2nn3ncccc3c2-c2ccnc(Nc3cccc(C(F)(F)F)c3)n2)c1)c1c(F)cccc1F [GSK299495]	2	0	0	18	2	98.1	0	0	1	0	35	4	8	14	33	17	0	0	0	38
Cc1cccc(-c2nc(Nc3ccc4ncsc4c3)c3ccccc3n2)n1 [GW867588]	0	7	3	5	16	24	0	11	0	6	0	45	17	0	15	0	4	0	0	40
O=C(c1ccc(-c2cc(-c3c[nH]nc3-c3ccccn3)ccn2)cc1)N1CCOCC1 [GW812171]	14	0	8	7	0	36	36	0	6	7	0	33	0	0	46	0	0	0	21	14
Nc1nccc(-c2c(-c3ccc(F)cc3)ncn2C2CCN(CC(F)(F)F)CC2)n1 [SB-236560]	10	2	0	0	36	0	27	57	0	0	48	0	63	0	7	0	54	21	0	29
COC(=O)Nc1nc2cc(Oc3ccc(NC(=O)Nc4cc(F)ccc4F)cc3)ccc2[nH]1.Cl [GW701424]	0	0	3	11	0	6	0	0	5	29	30	20	0	18	33	4	16	0	0	36
CC(C)Oc1ccc2c(-c3ccnc(Nc4ccc(N5CCN(C)CC5)cc4)n3)cnn2n1 [GW696155]	84	0	0	6	70	0	97.2	98.7	98.5	83	54	0	49	0	100	100	54	0	21	99.9
COCCNC(=O)c1ccc(-c2cc(C(=O)NC3CC3)cc(F)c2C)cc1 [GW868318]	7	28	0	42	0	24	23	15	35	17	4	7	40	3	36	29	4	19	10	37
